SNCA viab count – GF-AFC viability counterscreen for inhibitors of alpha-synuclein gene (SNCA) expression; HEK-293-SNCA-luc viability, GF-AFC fluorescence, 24 h; Potency, µM (highest dose often 57.1 µM), hits mostly cytotoxic; 0.12% of 150,000 active; AID 1671193, 2021; also: nearly all actives have a fitted effect of over 30% in size
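HEK-293-SNCA-luc cells (1500/well) plated 24 h, then exposed 24 h to a dilution series; GF-AFC added 30 min at 37C, fluorescence 405/540 nm; normalised to medium-only and DMSO wells, Hill fit.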
GPT2 inhibitor – Primary qHTS assay for inhibitors of Glutamate pyruvate transaminase 2 (GPT2). 0.25% of 100,000 active. Potency, µM (doses to about 57.7 µM), actives largely listed as inhibitors. Recombinant GPT2, coupled pyruvate oxidase/HRP Amplex Red fluorescence. Alanine aminotransferase 2 (Homo sapiens), Q8TD30. AID 1671188, 2021; also: nearly all actives have a fitted effect of over 60% in size
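Recombinant GPT2 (10ng/uL) with 250uM a-KG and 2mM L-alanine, 30 min at room temperature, in HEPES pH 7.5 buffer. Pyruvate detected by pyruvate oxidase/HRP/Amplex Red fluorescence after 30 min in the dark; AOA (50uM) as positive control.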
IP6K1 inh – Primary qHTS assay for small molecule inhibitors of Inositol hexaphosphate kinase 1 (IP6K1). Inositol hexakisphosphate kinase 1 (Homo sapiens), Q92551. IP6K1 kinase, ADP-Glo luminescence, 2 h; active compounds read low. activity change, % (series mostly up to about 58 µM). 0.81% of 140,000 active. AID 1645851, 2021; in the data active = activity change below about -25%
Target sequence (Q92551 whole entry, looked up): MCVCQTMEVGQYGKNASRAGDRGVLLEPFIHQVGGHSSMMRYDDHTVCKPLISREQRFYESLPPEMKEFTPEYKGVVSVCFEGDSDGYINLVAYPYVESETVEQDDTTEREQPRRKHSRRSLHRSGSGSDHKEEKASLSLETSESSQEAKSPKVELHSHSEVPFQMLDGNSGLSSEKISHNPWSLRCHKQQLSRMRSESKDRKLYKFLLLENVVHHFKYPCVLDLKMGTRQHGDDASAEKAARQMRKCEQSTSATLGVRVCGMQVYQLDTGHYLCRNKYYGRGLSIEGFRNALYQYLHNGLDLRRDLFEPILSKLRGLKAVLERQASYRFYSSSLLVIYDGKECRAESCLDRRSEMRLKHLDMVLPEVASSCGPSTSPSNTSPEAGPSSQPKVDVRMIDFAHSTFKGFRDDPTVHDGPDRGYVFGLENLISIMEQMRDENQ
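ADP-Glo luminescence measures ADP made by human IP6K1 during a 2 h RT reaction with ATP/IP6 (mix at 1.3 mM/130 uM); top library doses 57.5 and 19.1 uM final.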
SNCA expr inhib – Primary qHTS assay for inhibitors of alpha-synuclein gene (SNCA) expression; Potency, µM (highest dose often 57.2 µM), hits mostly inhibitors; AID 1671194, 2021; 0.17% of 140,000 active; HEK-293 SNCA-luciferase knock-in, luminescence, 24 h; also: nearly all actives have a fitted effect of over 45% in size
IP6K1 inh cnf – Confirmatory qHTS assay for small molecule inhibitors of Inositol hexaphosphate kinase 1 (IP6K1). 13% of 1,200 active. recombinant IP6K1 kinase, ADP-Glo luminescence, 2 h. shares compounds with IP6K1 inh. Potency, µM (highest dose often 49 µM), actives largely listed as inhibitors; also: nearly all actives have a fitted effect of over 65% in size
Large screens that a line does not name were inactive (follow-up assays come after a bar, where shown); ! = a repeat was not active. An excerpt weighted towards active compounds, which were near 1.1% of everything screened. Unless noted, calls follow the shape of the dose curve; as a rule, active = well fitted curve in the direction sought with a large enough effect; inconclusive = small, poorly fitted or top-dose-only effect, or another doubt; inactive = no such curve, though single readings can be large; an effect the other way counts as inactive or inconclusive.

Cc1ccsc1C(=O)N1[C@H]2CC[C@@H]1c1cnc(-c3ccccc3)nc1C2	none
CCOC(=O)[C@H]1CN([S+](C)(=O)[O-])[C@]2(C)C(=O)Nc3ccccc3[C@H]12	none (no result: SNCA viab count, GPT2 inhibitor, SNCA expr inhib)
COc1cc2c(cc1OCc1ccccc1)NC(=O)C21CCN(Cc2nccs2)CC1	GPT2 inhibitor inconclusive, IP6K1 inh -33.4 | IP6K1 inh cnf inconclusive
CC(C)Cc1nc2cccnc2n1C1CCNCC1	IP6K1 inh -33.2 (no result: GPT2 inhibitor) | IP6K1 inh cnf inactive
C[C@@]12OC(=O)[C@]1([C@@H](O)[C@@H]1C=CCCC1)NC(=O)[C@H]2CCCl	SNCA viab count inconclusive, SNCA expr inhib 0.14µM (no result: IP6K1 inh)
O=c1c(-c2cccs2)ccc2n1C[C@H]1C[C@@H]2CN(Cc2cc3ccccc3o2)C1	none
Cc1nc(-c2ccccc2Br)cc([C@H]2CN3CC[C@H]2C[C@@H]3CNC(=O)c2ccc(C(C)(C)C)cc2)n1	SNCA viab count inconclusive, SNCA expr inhib inconclusive
O=c1oc2ccccc2c(O)c1Cc1c(O)c2ccccc2oc1=O	IP6K1 inh -25.1
CCOC(=O)[C@H]1CN([S+](=O)([O-])c2cccs2)[C@]2(C)C(=O)N(CC3CC3)c3ccccc3[C@H]12	SNCA viab count inconclusive, SNCA expr inhib inconclusive
CCOC(=O)[C@H]1CN(C(=O)Cc2ccccc2)[C@]2(C)C(=O)N(CC3CC3)c3ccccc3[C@H]12	none (no result: SNCA viab count, GPT2 inhibitor, SNCA expr inhib)
Cc1nc(-c2cccs2)cc([C@H]2CN3CC[C@H]2C[C@@H]3CO)n1	SNCA expr inhib 3.55µM
O=C(Nc1ccc(Br)cc1C(=O)c1ccccc1)c1ccccc1	none (no result: GPT2 inhibitor)
N=c1c2c(-c3ccccc3)c(-c3ccccc3)n(Cc3ccccc3)c2ncn1C1CCC(O)CC1 (stereo not given)	SNCA expr inhib inconclusive (no result: IP6K1 inh) | IP6K1 inh cnf inactive
CN1CCN(C(=O)Cc2c[nH]c3ncc(-c4ccccc4Oc4ccccc4)cc23)CC1	IP6K1 inh -28 | IP6K1 inh cnf inactive
COc1cc2c(cc1OCc1ccncc1)NC(=O)C21CCN(Cc2ccccc2)CC1	none
COc1cc2c(cc1OCC1CC1)NC(=O)C21CCN(c2nc(C)cnc2C)CC1	IP6K1 inh -32.2 | IP6K1 inh cnf inactive
Cc1[nH]nc2ccc(-c3cncc(OC[C@@H](N)Cc4c[nH]c5ccccc45)c3)cc12	SNCA viab count 19.2µM!, GPT2 inhibitor inconclusive, SNCA expr inhib 0.108µM
O=C1Nc2ccccc2C12CCN(Cc1cccc3ccccc13)CC2	IP6K1 inh -47.2 | IP6K1 inh cnf inconclusive
COc1ccc2c3c1O[C@H]1[C@@H](O)C=C[C@H]4[C@@H](C2)N(C)CC[C@@]341	none
CN1CC[C@]23c4c5ccc(O)c4O[C@H]2[C@@H](O)C=C[C@H]3[C@H]1C5	GPT2 inhibitor 28µM
C=C(C)C(=O)O[C@H]1[C@@H]2[C@H](C)C(=O)O[C@@H]2C[C@@H](C)[C@@H]2C=CC(=O)[C@]21C	SNCA viab count 4.6µM (no result: SNCA expr inhib)
COc1ccc(CC(=O)N2CC3(CCN(C)CC3)c3cc(OC)c(OCc4ccccc4)cc32)cc1	SNCA viab count inconclusive
COc1cc2c(cc1OCC1CC1)NC(=O)C21CCN(c2ncc(F)cn2)CC1	none
O=C(CCn1cccn1)N1C[C@H](c2cccc(F)c2F)[C@@H]2[C@H]1C1CCN2CC1	IP6K1 inh -33 | IP6K1 inh cnf inactive
CN1CCCCC1Cn1cc(C(=O)c2cc([N+](=O)[O-])ccc2I)c2ccccc21 (stereo not given)	SNCA viab count 23.8µM, GPT2 inhibitor inconclusive (no result: SNCA expr inhib)
NC1=NC(=O)N2CC12 (stereo not given)	SNCA expr inhib 9.6µM (no result: IP6K1 inh)
OC[C@@H]1[C@@H](c2ccccc2)CN2CCN(Cc3ccccc3)C[C@H]12	none (no result: SNCA viab count, GPT2 inhibitor, SNCA expr inhib)
COC1CC(O[C@H]2CC[C@]3(C=O)C4CC[C@]5(C)[C@@H](C6=CC(=O)OC6)CC[C@]5(O)[C@@H]4CC[C@@H]3C2)OC(C)C1O[C@@H]1O[C@H](CO)[C@@H](O[C@@H]2O[C@H](CO)[C@@H](O)[C@H](O)[C@H]2O)[C@H](O)[C@H]1O (stereo not given in full)	SNCA viab count 5.7µM (no result: SNCA expr inhib)
CCOc1ccc(CN(CCc2ccc3c(c2)OCO3)Cc2cccc(OC)c2)cc1	IP6K1 inh -31 (no result: GPT2 inhibitor) | IP6K1 inh cnf inactive
Cc1nc(-c2ccco2)cc([C@H]2CN3CC[C@H]2C[C@@H]3CNC(=O)NC2CCCCC2)n1	none
CN(C)[C@@H]1C(=O)C(C(N)=O)=C(O)[C@@]2(O)C(=O)C3=C(O)c4c(O)ccc(Cl)c4[C@@](C)(O)C3C[C@@H]12 (stereo not given in full)	none (no result: SNCA expr inhib)
CCOC(=O)[C@H]1CN(C(=O)COc2ccccc2)[C@]2(C)C(=O)N(CCOC(C)=O)c3ccccc3[C@H]12	none (no result: SNCA viab count, GPT2 inhibitor, SNCA expr inhib)
CC1=C(O)C(=O)C=C2C1=CC=C1[C@@]2(C)CC[C@@]2(C)[C@@H]3C[C@](C)(C(=O)O)CC[C@]3(C)CC[C@]12C	SNCA viab count 21.5µM, SNCA expr inhib 7.64µM (no result: IP6K1 inh)
COc1cc2c(cc1OCC1CC1)NC(=O)C21CCN(C(=O)c2cccc(C#N)c2)CC1	IP6K1 inh -27 | IP6K1 inh cnf inactive
CN(Cc1cccc(-c2ccncc2)c1)C(=O)Oc1ccc(-c2ccc(C(N)=O)cc2)cc1	SNCA viab count inconclusive (no result: SNCA expr inhib)
COc1nn(CSP(=S)(OC)OC)c(=O)s1	SNCA viab count inconclusive, IP6K1 inh -45.6 | IP6K1 inh cnf 10µM
CC(C)OC(=O)c1ccnc2cc(C(OCCN3CCCCC3)c3ccccc3Cl)sc12 (stereo not given)	SNCA viab count 30µM (no result: SNCA expr inhib)
NCC(O)c1cc(O)c(O)cc1F (stereo not given)	GPT2 inhibitor 10µM (no result: IP6K1 inh)
O=C(Cc1ccc(F)cc1)N1CCN(Cc2ccccc2-c2cccnc2)CC1	none
CC(N)Cc1c[nH]c2ccccc12 (stereo not given)	none (no result: SNCA expr inhib)
COC(=O)N1CCN(C(=O)Cc2ccc(Cl)c(Cl)c2)[C@@H](CN2CCCC2)C1	none (no result: SNCA expr inhib)
COc1ccc2c(c1)C1(CCN(C(=O)c3ccccc3Br)C1)C(=O)N2 (stereo not given)	none
C[C@]12CCC(=O)C=C1CC[C@@H]1[C@H]3CC[C@](C)(O)[C@@]3(C)CC[C@@H]12	SNCA viab count inconclusive
CCN1CCN(C(=O)Cc2ccc(Nc3ncc(F)c(Nc4ccc(C(=O)Nc5ccccc5Cl)cc4)n3)cc2)CC1	SNCA viab count 24µM!, IP6K1 inh -33 | IP6K1 inh cnf inconclusive

From PubChem BioAssay
